High-throughput results from PubChem.
Shown are actives, neighbours in structure and some others; about 12% of the full set was active somewhere.
Pf growth 48h = inhibits P. falciparum growth in the first generation, 48 h | P. falciparum luciferase growth in erythrocytes, 48 h | Potency, µM (doses to about 28.7 µM), for inactives: top-dose activity change, negative = inhibition, hits mostly inhibitors | hit rate 5.9% among 310,000 | AID 504832; note: % is set by controls: 0 for no effect and ±100 for the full control effect
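Erythrocytes infected with P. falciparum carrying an integrated firefly luciferase reporter (2% hematocrit, 0.1% parasitemia final) were exposed to compounds in RPMI 1640 with 0.5% Albumax at 37 C, 5% CO2. Growth inhibition was scored as reduced luminescence.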
SARS PLpro yeast = blocks SARS-CoV papain-like protease in a yeast assay. S. cerevisiae expressing SARS-CoV PLpro, growth rescue. Potency, µM (top dose mostly 32.9 µM), inactives show at the top dose activity, positive = growth rescue, hits mostly activators. hit rate 0.19% among 330,000; calls by dose curve; note: 0% is about no effect; nearly all actives have a fitted effect of over 55% in size
Pf growth 96h = inhibits malaria parasite growth, 96 h; P. falciparum luciferase reporter growth, 96 h; Potency, µM (top dose mostly 28.7 µM), for inactives: at the highest dose activity change, negative = inhibition, most hits filed as inhibitors; hit rate 6.9% among 320,000; AID 504834; note: % is set by controls: 0 for no effect and ±100 for the full control effect
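96 h incubation, 37 C, 5% CO2, of luciferase-reporter P. falciparum-infected RBCs (2% hematocrit, 0.05% parasitemia final) with test compounds; endpoint luminescence.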
Sm TGR block = inhibitors of Schistosoma mansoni thioredoxin glutathione reductase. purified TGR, DTNB reduction, TNB absorbance 405 nm. hit rate 3% among 360,000. Q962Y6. Potency, µM (doses to about 114 µM), for the others: at the highest dose activity change, negative = inhibition, hits mostly inhibitors. AID 485364; note: % is set by controls: 0 for no effect and ±100 for the full control effect; nearly all actives have a fitted effect of over 60% in size
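First, TGR (20 nM dispensed) and NADPH were mixed with compound. Second, a 15 min room-temperature incubation followed. Third, further NADPH and then DTNB were added to start the reaction. Finally, TNB absorbance was monitored kinetically.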
The depositor's hits bear a star; ? = inconclusive; . = no result given; ! = not active in a repeat; [ ] = another dose, or the depositor's remark. Unless noted, calls come from the whole dose curve; as a rule, active = well fitted curve in the direction sought with a large enough effect; inconclusive = small, poorly fitted or top-dose-only effect, or another doubt; inactive = no such curve, though single readings can be large; an effect the other way counts as inactive or inconclusive. Potency is the fitted concentration of half-maximal effect.

SMILES	Pf growth 48h	SARS PLpro yeast	Pf growth 96h	Sm TGR block
COc1ccc(CN2C(=O)C(CC(C)C)Nc3ncnc(N4CCN(c5ccccn5)CC4)c32)cc1 (centres undefined)	?	-2%	?	-11%
CCN1CCN(C(=O)c2ccc(N3CC4CC(C3)c3cccc(=O)n3C4)c(NC(=O)c3cc(OC)cc(OC)c3)c2)CC1 (centres undefined)	?	6%	0%	-4%
CCO[C@H]1OC(C(=O)N2CCN(Cc3ccc4c(c3)OCO4)CC2)=C[C@@H](C2CCCCC2)[C@@H]1CCCO	?	0%	4.1µM*	5%
NC(=O)C1(N2CCCCC2)CCN(C(=O)Nc2ccccc2C(F)(F)F)CC1	5%	0%	1.7µM*	-7%
CCOC(=O)c1ccccc1NC(=O)CCc1c(C)nc2ncnn2c1C	.	.	.	1%
CC(C)(C)n1nnnc1C(c1cccc(C#N)c1)N1CCC(Cc2ccccc2)CC1 (centres undefined)	2.6µM*	2%	.	-1%
COC(C(=O)NC1CCCCCCC1)c1ccccc1 (centres undefined)	-2%	-18%	3.3µM*	3%
COc1cc2c(cc1OC)C(COc1ccccc1OC)N(C(C)=O)CC2 (centres undefined)	-16%	-1%	-5%	-6%
CN(C)S(=O)(=O)c1ccc(/C(O)=C2/C(=O)C(=O)N(Cc3cccnc3)C2c2ccco2)cc1 (centres undefined)	29%	-1%	8.3µM*	?
Cc1nc(N2CCCC2)c2c(C(=O)Nc3cccc(Cl)c3C)c(C)oc2n1	.	.	.	2%
COc1ccc(N2C(=O)CC(N3CCN(c4ccccc4)CC3)C2=O)cc1 (centres undefined)	13%	-10%	?	-27%
CC(C)(C)C1CCC(=NNC(=O)CN(c2ccccc2)S(=O)(=O)c2ccccc2[N+](=O)[O-])CC1 (centres undefined)	-16%	-6%	11%	0%
CC(C)C[C@H](NC(=O)c1nc[nH]c1C(=O)N[C@@H](CCCCN)C(=O)OC(C)(C)C)C(=O)OC(C)(C)C	.	1%	.	.
Cc1cccc2cc(C3CC(c4ccco4)=NN3S(C)(=O)=O)c(Cl)nc12 (centres undefined)	?	0%	?	32µM*
CC(=O)c1cc(F)ccc1OCC(=O)Nc1ccc2c(c1)OCO2	.	6%	.	.
O=C(NNc1nc(-c2ccc(F)cc2)cs1)c1ccccc1	5.2µM*	5%	8.3µM*	3%
O=C1CC(SCc2nc3ccccc3[nH]2)C(=O)N1c1ccc(F)cc1 (centres undefined)	11%	-36%	.	45µM*
Cc1ccc(-n2ncc3c(N4CCN(C)CC4)ncnc32)cc1Cl	.	.	.	-21%
CCOC(=O)/C(C#N)=C/c1ccc(-c2ccc(C)cc2)o1	.	.	.	-13%
CCOc1ccc(/C=C/c2nc(C#N)c(NC(C)CC)o2)cc1 (centres undefined)	.	.	.	-2%
COC(=O)C(CCSC)NC(=O)Cn1ncc2c(=O)oc3ccccc3c21 (centres undefined)	.	4%	12µM*	-3%
COc1ccccc1N1CCN(C(=O)C2CCC(CNS(=O)(=O)c3ccc(NC(C)=O)cc3)CC2)CC1 (centres undefined)	?	0%	?	0%
CCCc1c(OCCCCc2nn[nH]n2)ccc(C(C)=O)c1O	?	-3%	11µM*!	15%
Cc1c(C)n(C)c2ccc(C(=O)NCCc3ccco3)cc12	?	-8%	-12%	35µM*
CCOc1ccc(-c2n[nH]c(=S)c3ccccc23)cc1	?	2%	1.7µM*	2%
SMILES	Pf growth 48h	SARS PLpro yeast	Pf growth 96h	Sm TGR block
O=C(CC(Nc1ccccc1Cl)C(=O)O)c1ccccc1 (centres undefined)	144%	-1%	-10%	.
CCOc1cc(C(=O)Nc2ccc(-c3nnc4n3CCCCC4)cc2)cc(OCC)c1OCC	.	.	.	7%
CNC(=O)c1c(NC(=O)/C=C/c2ccccc2)sc2c1CCC2	.	.	.	35µM*
O=C(O)C1C2CCC(O2)C1C(=O)Nc1ccc(OC(F)F)cc1 (centres undefined)	11%	0%	?	-35%
Cc1ccc(NC(=O)CSc2nnc(-c3ccco3)o2)cc1	40%	0%	28%	79µM*
Cc1[nH][nH]c(=O)c1C(c1c(C)[nH][nH]c1=O)c1cn(C)c2ccccc12	10µM*	-3%	15%	-6%
CCOc1ccc(CC(=O)C2=C(N3CCOCC3)CC(C)(C)CC2=O)cc1OCC	-14%	-1%	6.6µM*	7.9µM*
N#Cc1ccc2c(c1)C[C@]1(CCCCN3C(=O)c4ccccc4C3=O)Oc3c(c(=O)oc4ccccc34)C2O1	1.7µM*	-1%[6.58 µM]	-19%[5.75 µM]	2%[22.9 µM]
Cc1ccc(C(c2cc(Cl)c3cccnc3c2O)N2CCN(C)CC2)cc1 (centres undefined)	4.1µM*	.	?	0.71µM*
COc1ccc(NC(=O)CN(C)C(=O)c2cc(-c3ccccc3)nc3ccccc23)cc1	?	.	-1%	-2%
OC[C@@H]1O[C@](CO)(O[C@H]2O[C@H](CO)[C@@H](O)[C@H](O)[C@H]2O)[C@H](O)[C@H]1O	-6%	.	-7%	.
COC(=O)[C@H](C)N(Cc1ccc(Cl)c(Cl)c1)S(=O)(=O)CCN1CCN(c2ccccc2)CC1	.	-5%	.	.
Cc1cc2c(OCC(CNC(C)(C)C)OC(=O)c3ccccc3)cccc2[nH]1 (centres undefined)	?	.	-8%	.
CCN1CCN(C(c2ccc(OC)c(OC)c2)c2nnnn2C(C)(C)C)CC1 (centres undefined)	6%	-11%	?	0%
Cc1sc2nc(C3CC3)nc(SCC(=O)N3CCc4ccccc4C3)c2c1C	?	-12%	?	-16%
S=c1nc(NCc2cccc(Cl)c2)c2ccccc2[nH]1	?	-1%	25%	20%
CCOc1cc(/C=N/N=C(N)N)ccc1OCc1ccc(Cl)cc1	1.5µM*	14%	?	-2%
CN(C)S(=O)(=O)c1ccc(NC(=O)CSc2nnc(-c3ccco3)o2)cc1	.	3%	.	.
CCCOc1ccc(NC(=O)CC2C(=O)N(c3cccc(C)c3)C(=O)N2CCc2ccncc2)cc1 (centres undefined)	.	.	.	1%
COc1cccc(OCc2cc(C3Nc4ccccc4C(=O)N3Cc3ccco3)ccc2OC)c1 (centres undefined)	8.3µM*	-8%	-7%	18µM*
O=C(CC(Nc1ccc(Cl)cc1)C(=O)O)c1ccccc1 (centres undefined)	333%	2%	321%	0.71µM*
CN1CCN(c2ccccc2NC(=O)c2ccc(N3CCOCC3)c([N+](=O)[O-])c2)CC1	?	13%	30%	0%
CCCC1NC(C(=O)O)Cc2c1[nH]c1ccccc21 (centres undefined)	-2%	2%	?	45µM*
O=C(/C=C/c1ccccc1)CC(O)(c1ccccc1)C(F)(F)F (centres undefined)	.	-33%	?	28µM*
N#Cc1ccc(C[C@@H](NS(=O)(=O)c2ccc(C(=O)O)cc2)C(=O)O)cc1	?	-6%	2%	-4%
CCC(CO)NCc1ccc(OCC(=O)Nc2cccc(C(F)(F)F)c2)c(OC)c1 (centres undefined)	-1%	23%	-20%	2%
O=C(NCC(c1cccnc1)N1CCN(c2ccccc2F)CC1)C(=O)Nc1ccc(F)cc1F (centres undefined)	.	.	.	-2%
CCCn1c(NC(=O)C2COc3ccccc3O2)nc2ccccc21 (centres undefined)	9.3µM*	1%	?	0%
